Laboratory results taken from PubChem BioAssay (Tox21).
“And” between values parts separate entries of the source, which are not always exact repeats. Equal entries are not always repeated. Some structures have more than one record in an assay (separate samples or runs), and their calls can disagree. The source made the active and inactive calls. A call without a number means that no potency is given here. Unless noted, the call rests on the fitted dose curve; in most records, active means well fitted curve in the direction sought with a large enough effect in the repeat runs; inconclusive means weak or mixed curves; inactive means no such curve, though single readings can be large; an effect the other way counts as inactive or inconclusive.

Legend:
[1] = test system: thyroid hormone receptor (rat, GH3 cells); assay: qHTS assay to identify small molecule agonists of the thyroid receptor (TR) signaling pathway (AID 743066; calls by dose curve); conditions: GH3.TRE-Luc cells, TR agonist luciferase, 24 h; series mostly up to 83.9 µM
[2] = molecular target: Estrogen receptor (Homo sapiens) (UniProt P03372); assay: qHTS assay to identify small molecule antagonists of the estrogen receptor alpha (ER-alpha) signaling pathway (AID 743069; active means well fitted curve in the direction sought with a large enough effect in the signal ratio in the repeat runs, not every such curve was filed as active; inconclusive means weak or mixed curves, or effect the other way; inactive means no such curve, though single readings can be large or run the other way; the % refers to the signal ratio); conditions: HEK293 ER-alpha-UAS-bla, beta-lactamase ratio, antagonist mode; series mostly up to 69.4 µM
Chain of Estrogen receptor (Homo sapiens) (P03372 whole entry, looked up): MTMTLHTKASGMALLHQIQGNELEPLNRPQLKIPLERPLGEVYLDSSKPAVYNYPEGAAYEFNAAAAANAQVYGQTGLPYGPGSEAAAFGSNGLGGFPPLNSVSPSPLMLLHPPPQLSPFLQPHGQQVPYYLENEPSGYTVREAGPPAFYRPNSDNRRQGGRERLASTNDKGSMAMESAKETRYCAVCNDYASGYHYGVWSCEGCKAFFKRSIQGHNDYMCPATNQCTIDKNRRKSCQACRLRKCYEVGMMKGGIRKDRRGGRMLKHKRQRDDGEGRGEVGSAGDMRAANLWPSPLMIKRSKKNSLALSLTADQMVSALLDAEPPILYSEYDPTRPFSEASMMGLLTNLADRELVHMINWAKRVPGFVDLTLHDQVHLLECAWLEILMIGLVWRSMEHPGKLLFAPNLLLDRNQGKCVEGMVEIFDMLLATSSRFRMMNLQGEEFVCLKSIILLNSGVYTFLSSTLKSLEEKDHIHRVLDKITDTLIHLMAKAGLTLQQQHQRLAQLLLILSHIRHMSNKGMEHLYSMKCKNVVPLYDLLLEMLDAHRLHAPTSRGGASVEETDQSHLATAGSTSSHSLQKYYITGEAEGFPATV
Procedure, shortened: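 ER-alpha-UAS-bla GripTite HEK293 line; 2% charcoal-stripped FBS overnight; plated, 4 hr 37C/5% CO2; cpd in DMSO + 17beta-estradiol, 18 hr 37C; LiveBLAzer B/G FRET substrate 2 hr RT; fluorescence intensity.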

[3] = molecular target: Estrogen receptor (Homo sapiens) (UniProt P03372); assay: qHTS assay to identify small molecule agonists of the estrogen receptor alpha (ER-alpha) signaling pathway (AID 743075; calls by dose curve;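 further: HEK293 GripTite cells with ER-alpha and UAS-driven beta-lactamase reporter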; further: potency means the concentration at half of the fitted maximal effect); conditions: HEK293 ER-alpha-UAS-bla, beta-lactamase FRET ratio, 18 h; series mostly up to 70.1 µM
[4] = qHTS assay to identify small molecule antagonists of the estrogen receptor alpha (ER-alpha) signaling pathway using the BG1 cell line (AID 743080; calls by dose curve; further: nearly all actives have a fitted effect of over 25% in size; further: potency means the concentration at half of the fitted maximal effect); conditions: BG1Luc4E2 ERE-luciferase antagonist mode, luminescence; series mostly up to 70.3 µM
Procedure, shortened: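 Antagonist mode: compounds in DMSO were pinned onto BG1-Luc-4E2 cells alongside 17beta-estradiol agonist, incubated 21.5 h, and ERE-driven luciferase measured with ONE-Glo. Cytotoxicity was multiplexed using CellTiter-Fluor fluorescence.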

[5] = qHTS assay to identify small molecule antagonists of the estrogen receptor alpha (ER-alpha) signaling pathway using the BG1 cell line - cell viability counter screen (AID 743081); conditions: BG1Luc4E2 viability, CellTiter-Fluor, 22 h; series mostly up to 70.3 µM;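 further: compound given together with 17beta-estradiol as the ER stimulus; nearly all actives have a fitted effect of over 45% in size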
[6] = qHTS assay to identify aromatase inhibitors - cell viability counter screen (AID 743084); conditions: MCF-7 aro ERE viability, CellTiter-Fluor, 24 h; series mostly up to 70.3 µM;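 further: cells stimulated with testosterone during compound exposure; nearly all actives have a fitted effect of over 55% in size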; further: potency means the concentration at half of the fitted maximal effect
[7] = molecular target: Aryl hydrocarbon receptor (Homo sapiens) (UniProt P35869); assay: qHTS assay to identify small molecule that activate the aryl hydrocarbon receptor (AhR) signaling pathway (AID 743085); conditions: HepG2 AhR-luc (HG2L7.5c1), luciferase, 24 h; series mostly up to 70.3 µM; further: nearly all actives have a fitted effect of over 15% in size; further: potency means the concentration at half of the fitted maximal effect;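 on activation: HG2L7.5c1 human HepG2 liver cells with stably integrated DRE-driven firefly reporter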
Chain of Aryl hydrocarbon receptor (Homo sapiens) (P35869 whole entry, looked up): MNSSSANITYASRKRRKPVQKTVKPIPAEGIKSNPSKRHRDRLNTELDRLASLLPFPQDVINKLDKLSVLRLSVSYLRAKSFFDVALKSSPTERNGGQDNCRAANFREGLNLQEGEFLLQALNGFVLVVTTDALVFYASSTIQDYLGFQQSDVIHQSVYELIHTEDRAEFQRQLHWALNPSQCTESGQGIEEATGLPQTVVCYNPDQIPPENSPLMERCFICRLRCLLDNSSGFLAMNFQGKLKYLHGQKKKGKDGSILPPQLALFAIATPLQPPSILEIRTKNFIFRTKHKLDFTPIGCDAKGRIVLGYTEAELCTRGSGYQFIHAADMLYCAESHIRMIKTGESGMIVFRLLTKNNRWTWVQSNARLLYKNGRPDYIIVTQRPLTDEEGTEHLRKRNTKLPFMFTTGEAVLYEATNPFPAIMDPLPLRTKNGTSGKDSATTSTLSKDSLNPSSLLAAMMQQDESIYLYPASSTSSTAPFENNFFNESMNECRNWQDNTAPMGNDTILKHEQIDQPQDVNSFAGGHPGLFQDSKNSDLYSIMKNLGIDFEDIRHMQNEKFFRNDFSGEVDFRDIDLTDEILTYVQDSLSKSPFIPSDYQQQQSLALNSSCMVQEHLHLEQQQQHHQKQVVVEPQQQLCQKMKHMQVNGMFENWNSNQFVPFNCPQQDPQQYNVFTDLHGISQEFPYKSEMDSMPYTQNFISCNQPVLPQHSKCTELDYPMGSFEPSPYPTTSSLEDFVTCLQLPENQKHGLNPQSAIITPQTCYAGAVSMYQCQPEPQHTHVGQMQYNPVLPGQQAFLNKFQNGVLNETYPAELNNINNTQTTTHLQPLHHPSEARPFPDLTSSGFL
Procedure, shortened: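 A multiplexed format paired cell viability (CellTiter-Fluor fluorescence) with AhR-dependent luciferase output (ONE-Glo luminescence) in the same wells of HepG2 DRE-luc cells after 24 h compound exposure at 37C.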

[8] = molecular target: Peroxisome proliferator-activated receptor gamma (Homo sapiens) (UniProt P37231); assay: qHTS assay to identify small molecule agonists of the peroxisome proliferator-activated receptor gamma (PPARg) signaling pathway (AID 743094; active means well fitted activation curve with a large enough effect in the signal ratio in the repeat runs, not every such curve was filed as active; inconclusive means weak or mixed curves, or effect the other way; inactive means no such curve, though single readings can be large or run the other way; the % refers to the signal ratio; further: potency means the concentration at half of the fitted maximal effect); conditions: HEK293H PPARg-UAS-bla, beta-lactamase FRET ratio, 17 h; series mostly up to 57 µM
Chain of Peroxisome proliferator-activated receptor gamma (Homo sapiens) (P37231 whole entry, looked up): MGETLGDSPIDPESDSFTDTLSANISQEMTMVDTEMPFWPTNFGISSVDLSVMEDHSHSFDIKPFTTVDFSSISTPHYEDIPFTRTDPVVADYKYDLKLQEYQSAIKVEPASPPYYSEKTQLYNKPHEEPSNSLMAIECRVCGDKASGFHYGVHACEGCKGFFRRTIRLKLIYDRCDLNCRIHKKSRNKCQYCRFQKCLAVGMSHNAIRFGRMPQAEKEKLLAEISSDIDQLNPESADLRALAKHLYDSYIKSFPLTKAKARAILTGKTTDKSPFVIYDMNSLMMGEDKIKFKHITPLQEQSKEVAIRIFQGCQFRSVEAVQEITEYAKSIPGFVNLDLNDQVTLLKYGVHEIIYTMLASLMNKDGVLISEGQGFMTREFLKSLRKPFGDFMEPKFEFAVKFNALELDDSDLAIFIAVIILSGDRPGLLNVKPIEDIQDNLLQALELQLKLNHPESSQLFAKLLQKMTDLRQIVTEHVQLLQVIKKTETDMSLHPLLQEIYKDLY
Procedure, shortened: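 Beta-lactamase FRET fluorescence was the read-out after a 1 h room-temperature substrate step, following 17 h compound treatment at 37C of HEK293H cells expressing a UAS-driven bla reporter responsive to PPARg.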

[9] = qHTS assay to identify small molecule antagonists of the peroxisome proliferator-activated receptor gamma (PPARg) signaling pathway - cell viability counter screen (AID 743194); conditions: PPARg-bla HEK293H viability, CellTiter-Glo luminescence, 17 h, co-treated with 50 nM rosiglitazone; series mostly up to 62.6 µM; further: nearly all actives have a fitted effect of over 55% in size
Procedure, shortened: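 Viability was measured as CellTiter-Glo luminescence in GeneBLAzer PPARg UAS-bla HEK293H cells. These cells had been exposed 17 h at 37 C to compounds together with rosiglitazone at 50 nM final, with the beta-lactamase readout taken in the same wells.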

[10] = qHTS assay for small molecule agonists of the antioxidant response element (ARE) signaling pathway (AID 743202; active means well fitted activation curve with a large enough effect in the signal ratio in the repeat runs, not every such curve was filed as active; inconclusive means weak or mixed curves, or effect the other way; inactive means no such curve, though single readings can be large or run the other way; the % refers to the signal ratio; further: potency means the concentration at half of the fitted maximal effect); conditions: HepG2 ARE-bla reporter, beta-lactamase FRET, 16 h; series mostly up to 73.3 µM
Procedure, shortened: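 Quantitative high-throughput format in HepG2 cells bearing an integrated ARE-beta-lactamase reporter. Compound exposure lasted 16 h at 37 C, and fluorescence was read 2 h after adding LiveBLAzer B/G substrate at room temperature.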

[11] = qHTS assay for small molecule agonists of the antioxidant response element (ARE) signaling pathway - cell viability counter screen (AID 743203; calls by dose curve; further: nearly all actives have a fitted effect of over 55% in size); conditions: ARE-bla HepG2 viability, CellTiter-Glo luminescence, 16 h; series mostly up to 73.3 µM
Procedure, shortened: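 HepG2 cells carrying ARE-driven beta-lactamase; 2,000 cells/well; 5 hrs plating; compound pinned from DMSO; 16 hrs 37C/5% CO2; CellTiter-Glo added; 30 min RT; luminescence.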

[12] = qHTS assay for small molecule activators of the heat shock response signaling pathway - cell viability counter screen (AID 743209); conditions: HSE-bla HeLa viability, CellTiter-Glo luminescence, 5 h; series mostly up to 62.6 µM; further: nearly all actives have a fitted effect of over 50% in size
Procedure, shortened: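 Luminescence from CellTiter-Glo, added after the beta-lactamase FRET read, gave the viability signal. Cells were HSE-bla HeLa treated with DMSO-dissolved compounds for 5 h at 37 C following overnight plating.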

[13] = qHTS assay for small molecule activators of the heat shock response signaling pathway (AID 743210; active means well fitted activation curve with a large enough effect in the signal ratio in the repeat runs, with a control signal flat, not every such curve was filed as active; inconclusive means weak or mixed curves; the % refers to the signal ratio;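 further: HeLa cells with beta-lactamase reporter driven by heat shock elements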); conditions: HeLa HSE-bla reporter, beta-lactamase ratio, 5 h; series mostly up to 62.6 µM
Procedure, shortened: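 HeLa HSE-bla cells, overnight plating; cpd in DMSO 5 h, 37 C; LiveBLAzer B/G FRET substrate 2.5 h RT; fluorescence intensity read.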

[14] = molecular target: Peroxisome proliferator-activated receptor gamma (Homo sapiens) (UniProt P37231); assay: qHTS assay to identify small molecule antagonists of the peroxisome proliferator-activated receptor gamma (PPARg) signaling pathway (AID 743191; calls by dose curve; further: nearly all actives have a fitted effect of over 30% in size; further: potency means the concentration at half of the fitted maximal effect); conditions: HEK293H PPARg-UAS-bla, beta-lactamase ratio, antagonist, 17 h; series mostly up to 62.6 µM
Procedure, shortened: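 Beta-lactamase reporter under UAS control in HEK293H PPARg-bla cells; compound treatment 17 h at 37C. Read-out: fluorescence intensity after 1 h room-temperature incubation with LiveBLAzer B/G FRET substrate.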

[15] = qHTS assay to identify small molecule antagonists of the estrogen receptor alpha (ER-alpha) signaling pathway - cell viability counter screen (AID 743074; calls by dose curve;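 further: HEK293 cells carrying ER-alpha-UAS-bla reporter stimulated with 17beta-estradiol; nearly all actives have a fitted effect of over 45% in size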); conditions: ERalpha-bla HEK293 viability, CellTiter-Glo luminescence, 18 h; series mostly up to 69.4 µM
Aromatase (Homo sapiens) = Aromatase (Homo sapiens) (UniProt P11511); assay: qHTS assay to identify aromatase inhibitors (AID 743083); conditions: MCF-7 aro ERE, testosterone-driven ERE luciferase, 24 h; series mostly up to 70.3 µM; further: nearly all actives have a fitted effect of over 55% in size; further: potency means the concentration at half of the fitted maximal effect
Chain of Aromatase (Homo sapiens) (P11511 whole entry, looked up): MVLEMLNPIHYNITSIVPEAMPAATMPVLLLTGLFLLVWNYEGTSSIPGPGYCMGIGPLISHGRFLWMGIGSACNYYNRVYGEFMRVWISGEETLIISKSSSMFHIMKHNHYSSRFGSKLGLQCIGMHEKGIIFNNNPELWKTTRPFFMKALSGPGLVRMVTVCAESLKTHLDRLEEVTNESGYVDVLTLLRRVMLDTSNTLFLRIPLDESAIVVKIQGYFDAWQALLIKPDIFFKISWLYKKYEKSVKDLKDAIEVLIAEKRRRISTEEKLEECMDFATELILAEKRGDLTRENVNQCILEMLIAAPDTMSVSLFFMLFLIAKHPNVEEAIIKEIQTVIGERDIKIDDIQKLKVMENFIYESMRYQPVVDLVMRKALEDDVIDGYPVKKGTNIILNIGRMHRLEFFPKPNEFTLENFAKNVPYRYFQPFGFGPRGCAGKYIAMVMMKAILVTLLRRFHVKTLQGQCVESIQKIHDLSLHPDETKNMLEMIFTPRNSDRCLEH

[16] = qHTS assay to identify small molecule that activate the aryl hydrocarbon receptor (AhR) signaling pathway - cell viability counter screen (AID 743086); conditions: HepG2-AhR-luc viability, CellTiter-Fluor, 24 h; series mostly up to 70.3 µM;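 further: HepG2 liver cells carrying the AhR DRE luciferase reporter; nearly all actives have a fitted effect of over 45% in size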
Procedure, shortened: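 Cytotoxicity counter screen: CellTiter-Fluor signal (30 min, 37 C) in 4000 HepG2 cells/well carrying the DRE-luciferase reporter, following 24 h compound exposure at 37 C.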

[17] = molecular target: Estrogen receptor (Homo sapiens) (UniProt P03372); assay: qHTS assay to identify small molecule agonists of the estrogen receptor alpha (ER-alpha) signaling pathway using the BG1 cell line (AID 743079); conditions: BG1Luc4E2 cells, ERE-luciferase agonist, 22 h; activation: at 70.3 µM (top of the series); further: nearly all actives have a fitted effect of over 20% in size; further: potency means the concentration at half of the fitted maximal effect

Row | SMILES | outcome [1] | Potency [2] | Potency [3] | Potency [4] | Potency [5] | Potency [6] | Potency [7] | Potency [8] | Potency [9] | Potency [10] | Potency [11] | Potency [12] | Potency [13] | Potency [14] | Potency [15] | Potency (Aromatase (Homo sapiens)) | Potency [16] | activation [17] | Potency [17]
1 | O=C1c2ccccc2C(=O)N1CCc1noc(-c2ccc(CN3CCCCCC3)s2)n1 | inactive | inactive | inactive | 49.9 µM (active) | inactive | inactive | 6.29 µM (active) | inactive | inactive | 6.29 µM (active) | inactive | inactive | inactive | – | – | – | – | – | –
2 | COC(=O)[C@H]1[C@H]2C[C@@H]3c4[nH]c5cc(OC)ccc5c4CCN3C[C@H]2C[C@@H](OC(=O)/C=C/c2ccc(O)c(OC)c2)[C@@H]1OC | – | – | – | – | – | – | – | – | – | – | inactive | inactive | – | 6.68 µM (active) | – | – | – | – | –
3 | O=C(O)CCc1nc(-c2ccccc2)c(-c2ccccc2)o1 | inactive | inactive | inactive | inactive | inactive | inactive | inactive | 15.1 µM (active) | – | – | inactive | inactive | inactive | inactive | inactive | inactive | – | – | –
4 | CC(=O)OCCN(CCOC(C)=O)c1ccc(N=Nc2ccc([N+](=O)[O-])cc2C#N)cc1 | inactive | – | – | – | – | 27.3 µM (active) | – | inactive | inactive | – | inactive | inactive | – | inactive | inactive | – | inactive | – | –
5 | C[C@]12CC[C@@H]3c4ccc(O)cc4CC[C@H]3[C@@H]1CC[C@@H]2OC(=O)CCC1CCCC1 | inactive | – | 1.2 nM [inconclusive] (active) and 0.5 nM [inconclusive] (active) | inactive | inactive | inactive | inactive | inactive | – | inactive | inactive | – | – | inactive | inactive | inactive and 61.1 µM (active) | inactive | 60.2% (active) and 48.5% (active) and 30.3% (active) | –
6 | C[C@H]1C[C@H](O)c2ccsc2S1(=O)=O | – | – | – | – | – | – | – | – | inactive | inactive | inactive | inactive | inactive | – | – | – | – | – | –
7 | C/C=C(/C(=C/C)c1ccc(O)cc1)c1ccc(O)cc1 | inactive | – | 0.6 nM [inconclusive] (active) | inactive | inactive | inactive | inactive | inactive | – | 15 µM (active) | inactive | inactive | – | 29.8 µM (active) | inactive | inactive | – | – | 0.0003 µM (active)
8 | O=C1c2ccccc2C(=O)C1(O)O | inactive | inactive | inactive | inactive | inactive | – | 61.4 µM (active) | inactive | inactive | inactive | – | inactive | – | inactive | inactive | – | inactive | – | inactive
9 | O=C1Cc2cc(Cl)ccc2N1 | – | – | – | – | – | – | – | – | inactive | 21.1 µM (active) | inactive | inactive | inactive | inactive | – | – | – | – | –
